Here are results for 37 compounds from PubChem BioAssay AID651791 (National Center for Advancing Translational Sciences (NCATS), 2012).

Inconclusive results are not listed. Active and inactive are the calls of the source. Calls follow the shape of the dose curve; as a rule, active = well fitted inhibition curve with a large enough effect; inconclusive = small, poorly fitted or top-dose-only effect; inactive = no such curve, though single readings can be large or run the other way.
Potency is read from the fitted curve at half-maximal effect.

The assay in a line: InCell qHTS Assay for Inhibitors of the mTORC1 Signaling Pathway in MEF (Tsc2-/-, p53-/-) Cells: Hit Validation.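 Also: phospho-S6 Ser235/236 signal normalized to propidium iodide cell count per well; nearly all actives have a fitted effect of over 75% in size.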 Particulars: phospho-rpS6 immunofluorescence, 24 h; activity change, negative = inhibition: at 38.3 µM (top of the series). Background: qHTS replaces the single test concentration by a dilution series.
As for `COC(=O)c1ccc(Nc2nnc(-c3ccc(C)c(S(=O)(=O)N4CCN(C)CC4)c3)c3ccccc23)cc1`, the activity change, negative = inhibition was -100%.

`CC(C)c1ccc(NS(=O)(=O)c2ccc3nc(-c4ccccc4)[nH]c3c2)cc1`: the activity change, negative = inhibition is -100%.

Regarding `CCN(CC)c1ccc(NC(=O)CN(C)S(=O)(=O)c2cccc3nsnc23)c(C)c1`, the activity change, negative = inhibition was -100%.

As to `CCN1CCN(c2ccc(NS(=O)(=O)c3c(C)nc4sccn4c3=O)cc2Cl)CC1`, the activity change, negative = inhibition was -100%.

As to `Cc1ccc(CN2C(=O)C(=O)c3cc(Br)cc(C)c32)cc1`, the Potency was 18.5 µM (active).

In the case of `CCC(Sc1nncn2c1cc1oc(C)cc12)C(=O)Nc1ccc(F)cc1` (configuration not stated), the activity change, negative = inhibition was -100%.

In the case of `O=C(NCCc1ccc(Cl)cc1)C(=O)NCC(c1cccs1)S(=O)(=O)c1cccs1` (configuration not stated), the activity change, negative = inhibition was -100%.

On to `CC(C)S(=O)(=O)c1oc(-c2cccs2)nc1S(=O)(=O)c1ccc(F)cc1`, for which the Potency is 1.47 µM (active).

With `COc1ccc(Cl)cc1S(=O)(=O)NCc1ccc2c(c1)CCN2C(=O)c1cccc(C)c1`, the activity change, negative = inhibition is -8.71%.

Regarding `CC(C)OCCCn1c(=O)c2ccccc2n2c(-c3ccc(F)cc3)nnc12`, the activity change, negative = inhibition is -100%.

For the compound `O=C(CC1(O)C(=O)N(CCc2ccccc2)c2ccc(Br)cc21)c1ccccc1O` (configuration not stated), the activity change, negative = inhibition came out at 1.72%.

Regarding `CC1=C(C(=O)OC2CCCC2)C(c2ccccc2Cl)CC(=O)N1` (configuration not stated), the activity change, negative = inhibition was -100%.

As for `CC(C)CS(=O)(=O)c1oc(-c2ccc(F)cc2)nc1S(=O)(=O)c1ccccc1`, the Potency is 3.29 µM (active).

As to `CN(C)c1ccc(NC(=O)Cn2cc(S(=O)(=O)Cc3ccccc3Cl)c3ccccc32)cc1`, the activity change, negative = inhibition is -29.2%.

Take `Cc1cccc(Cn2cc(C(=O)Nc3ccc(F)c(C(F)(F)F)c3)ccc2=O)c1`: the activity change, negative = inhibition was -100%.

`COc1ccc(S(=O)(=O)Nc2ccc3oc4c(c3c2)CCCC4)cc1`: the activity change, negative = inhibition was -100%.

`COc1ccc(C)cc1NC(=O)CCNS(=O)(=O)c1cccc2nonc12`: the activity change, negative = inhibition is -100%.

In the case of `COCCCNC(=O)c1cc2c(=O)oc3ccc(C)cc3c2s1`, the activity change, negative = inhibition was -100%.

Regarding `Cc1cccc(N2CCN(C(=O)C3CCN(C(=O)c4cc5sccc5n4C)CC3)CC2C)c1` (configuration not stated), the activity change, negative = inhibition is -100%.

Consider `CCOc1cc(-c2nnc(SCC(=O)NCc3ccccc3)nc2-c2ccc(OC)c(OCC)c2)ccc1OC`, for which the activity change, negative = inhibition is -100%.

`COc1cc(C)ccc1OCCn1c(-c2ccc(Cl)cc2)nc2ccccc2c1=O`: the activity change, negative = inhibition is -100%.

On to `CCc1ccc(OCC(=O)N(Cc2ccc(C)cc2)Cc2ccco2)cc1`, for which the activity change, negative = inhibition was -100%.

`Cc1cc(OCC(=O)Nc2cc(-c3nc4ccccc4[nH]3)ccc2C)ccc1Cl`: the activity change, negative = inhibition was -100%.

On to `CCOc1ccc(NC(=O)CSc2oc(-c3ccc(F)cc3)nc2S(=O)(=O)c2ccc(C)cc2)cc1`, for which the Potency was 4.65 µM (active).

In the case of `CCOC(=O)Cc1ccc(NC(=O)n2ncc3cc(Cl)ccc32)cc1`, the activity change, negative = inhibition was -100%.

For `COc1ccc(CCN2C(=O)c3[nH]nc(-c4ccccc4O)c3C2c2ccc(OC)c(OC)c2)cc1` (configuration not stated), the activity change, negative = inhibition is -100%.

On to `Cc1c(C(=O)Nc2ccc(F)cc2F)nnn1-c1ccccc1Br`, for which the activity change, negative = inhibition is -100%.

In the case of `Cc1ccc(-c2csc(-c3cc4c([nH]c3=O)CC(c3ccccc3)CC4=O)n2)cc1` (configuration not stated), the activity change, negative = inhibition was -100%.

For the compound `CCCn1c2ccc(C)cc2c2nnc(SCCN3CCCCC3)nc21`, the activity change, negative = inhibition is -100%.

As for `COc1ccc(NC(=O)CSc2c3c(nc4ccccc24)CCC3)c(OC)c1`, the activity change, negative = inhibition was -100%.

Regarding `COc1ccc(S(=O)(=O)NCCc2sc3nc(-c4ccc(C)cc4)nn3c2C)cc1F`, the activity change, negative = inhibition was -100%.

Take `COc1ccc(C2=NS(=O)(=O)N(C)C(C(=O)Nc3ccc(OC(F)(F)F)cc3)=C2)cc1`: the activity change, negative = inhibition is -100%.

For the compound `CN(CCCNC(=O)c1cc2c(Cl)nc3ccccc3c2s1)Cc1ccccc1`, the activity change, negative = inhibition is -100%.

Regarding `CCCCS(=O)(=O)c1oc(-c2ccc(F)cc2)nc1S(=O)(=O)c1ccccc1`, the Potency was 2.07 µM (active).

Regarding `CCc1nnc(NC(=O)c2nc(S(=O)(=O)Cc3cccc(C)c3)ncc2Cl)s1`, the Potency was 4.14 µM (active).

Regarding `CC(C(=O)NCc1cccc(Br)c1)n1ncn2cccc2c1=O` (configuration not stated), the activity change, negative = inhibition was -100%.

Regarding `CCCCN1C(=O)C(O)(CC(=O)c2ccc(C(C)(C)C)cc2)c2ccccc21` (configuration not stated), the activity change, negative = inhibition is -28.2%.
